The record followed here is PubChem BioAssay (EPA / NIEHS).

SMILES strings stand for the structures. The source made the active and inactive calls. How the source made its calls: active means hit-call score of the fitted dose curve at least 0.9, where 1 is the maximum; inactive means score below 0.9.

What all share (conditions): mRNA level, 48 h; actives raise or lower the signal
Read-out in one assay: CYP2E1 (gene 1571)
Description: LTEA_HepaRG_CYP2E1: Life Technologies and Expression Analysis (LTEA) Assay for CYP2E1 using HepaRG (AID 2283485). Summed up: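 Readout is qRT-PCR of CYP2E1 mRNA, normalized to three housekeeping genes and fitted bidirectionally against 0.5% DMSO. HepaRG cells were dosed 48 h at eight concentrations, highest 100 uM with half-log dilutions.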

Read-out in a further assay: CYP4A11 (gene 1579)
Description: LTEA_HepaRG_CYP4A11: Life Technologies and Expression Analysis (LTEA) Assay for CYP4A11 using HepaRG (AID 2283486). Summed up:
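Human hepatic HepaRG cultures receive duplicate 48 h exposures across a concentration-response series topping at 100 uM. Expression changes in CYP4A11 are measured by qRT-PCR relative to DMSO controls.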

Read-out in assay [1]: Cytochrome P450 3A4 (Homo sapiens) (UniProt P08684)
Description: LTEA_HepaRG_CYP3A4: Life Technologies and Expression Analysis (LTEA) Assay for CYP3A4 using HepaRG (AID 2283487). In a few lines:
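HepaRG, 48 h exposure, 8-pt CRC from 100 uM (half-log), 0.5% DMSO, duplicates; serum-free induction medium. Readout: CYP3A4 mRNA, qRT-PCR, ACTB/GAPDH/POLR2A normalization. Bidirectional fit vs DMSO.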

Read-out in assay [2]: Pro-epidermal growth factor (Homo sapiens) (UniProt P01133)
Description: LTEA_HepaRG_EGF: Life Technologies and Expression Analysis (LTEA) Assay for Epidermal growth factor (EGF) using HepaRG (AID 2283489). In a few lines:
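Concentration-response mRNA assay: HepaRG cells dosed 48 h (max 100 uM, 0.5% DMSO), EGF measured by qRT-PCR and normalized to ACTB/GAPDH/POLR2A.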

Read-out in assay [3]: Early growth response protein 1 (EGR1) transcription factor, EGR1 (gene 1958)
Description: LTEA_HepaRG_EGR1: Life Technologies and Expression Analysis (LTEA) Assay for Early growth response protein 1 (EGR1) transcription factor using HepaRG (AID 2283490). In a few lines:
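EGR1 expression change in human HepaRG after 48 h chemical exposure, assessed by housekeeping-normalized qRT-PCR; concentration-response up to 100 uM, fitted in both directions against DMSO controls.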

Read-out in assay [4]: Ezrin (EZR), EZR (gene 7430)
Description: LTEA_HepaRG_EZR: Life Technologies and Expression Analysis (LTEA) Assay for Ezrin (EZR) using HepaRG (AID 2283491). In a few lines: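 Read-out is EZR transcript level by qRT-PCR, normalized to three housekeeping genes and fitted bidirectionally against the DMSO control. Human HepaRG cells received test chemicals for 48 h at eight half-log concentrations up to 100 uM in 0.5% DMSO.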

Read-out in the next assay: CYP3A5 (gene 1577)
The assay is described as follows: LTEA_HepaRG_CYP3A5: Life Technologies and Expression Analysis (LTEA) Assay for CYP3A5 using HepaRG (AID 2283493). Summed up:
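Human HepaRG hepatic cells receive 48 h chemical treatment at eight concentrations (half-log steps from 100 uM) in 0.5% DMSO. Expression of CYP3A5 is quantified by Fluidigm qRT-PCR and normalized to three reference genes.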

Read-out in assay [5]: Fatty Acid-Binding Protein 1 (FABP1), FABP1 (gene 2168)
The assay is described as follows: LTEA_HepaRG_FABP1: Life Technologies and Expression Analysis (LTEA) Assay for Fatty Acid-Binding Protein 1 (FABP1) using HepaRG (AID 2283494). In a few lines: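 Values reflect bidirectional concentration-response fitting of FABP1 mRNA change against 0.5% DMSO controls. Human HepaRG cultures received eight half-log doses (top 100 uM) for 48 h; expression quantified by TaqMan qRT-PCR with housekeeping-gene normalization.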

Read-out in assay [6]: Cytochrome P450 4A22 (Homo sapiens) (UniProt Q5TCH4)
Description: LTEA_HepaRG_CYP4A22: Life Technologies and Expression Analysis (LTEA) Assay for Cytochrome P450 4A22 (CYP4A22) using HepaRG (AID 2283495). In a few lines: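 Concentration-response (8 points, max 100 uM, 0.5% DMSO) in human HepaRG liver cells after 48 h exposure. CYP4A22 mRNA by TaqMan qRT-PCR with housekeeping-gene normalization.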

Read-out in assay [7]: Glutamate-cysteine ligase catalytic (GCLC), GCLC (gene 2729)
Description: LTEA_HepaRG_GCLC: Life Technologies and Expression Analysis (LTEA) Assay for Glutamate-cysteine ligase catalytic (GCLC) using HepaRG (AID 2283498). Summed up: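 Oxidative-stress marker GCLC is measured as mRNA change in human HepaRG liver cells after 48 h chemical treatment in 0.5% DMSO, eight concentrations from 100 uM. Activity is fitted bidirectionally against vehicle.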

Read-out in assay [8]: growth arrest and DNA damage 45 (GADD45G), GADD45G (gene 10912)
Description: LTEA_HepaRG_GADD45G: Life Technologies and Expression Analysis (LTEA) Assay for growth arrest and DNA damage 45 (GADD45G) using HepaRG (AID 2283499). Summed up: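 Concentration-response in HepaRG: 48 h dosing, 0.5% DMSO, highest level 100 uM. GADD45G expression by qRT-PCR, normalised to endogenous controls; bidirectional fit to DMSO.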

Read-out in assay [9]: Glutathione S-transferase M3 (GSTM3), GSTM3 (gene 2947)
Description: LTEA_HepaRG_GSTM3: Life Technologies and Expression Analysis (LTEA) Assay for Glutathione S-transferase M3 (GSTM3) using HepaRG (AID 2283501). In a few lines:
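Expression of GSTM3 is determined by qRT-PCR in human liver HepaRG cells treated 48 h with an 8-point half-log range from 100 uM in 0.5% DMSO.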

Read-out in assay [10]: Hypoxia-inducible factor 1-alpha (Homo sapiens) (UniProt Q16665)
The assay is described as follows: LTEA_HepaRG_HIF1A: Life Technologies and Expression Analysis (LTEA) Assay for Hypoxia-inducible factor 1 (HIF1A) Trancription factor using HepaRG (AID 2283503). In a few lines:
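HIF1A transcript level read by qRT-PCR (ACTB, GAPDH, POLR2A normalization) after 48 h chemical exposure of HepaRG cultures. Eight half-log concentrations, top 100 uM, 0.5% DMSO vehicle, duplicates; bidirectional curve fit against DMSO baseline.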

Read-out in assay [11]: Glutamate-cysteine ligase regulatory (GCLM), GCLM (gene 2730)
Description: LTEA_HepaRG_GCLM: Life Technologies and Expression Analysis (LTEA) Assay for Glutamate-cysteine ligase regulatory (GCLM) using HepaRG (AID 2283500). In a few lines:
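Endpoint is GCLM transcript level by qRT-PCR, normalized to three housekeeping genes, after 48 h chemical exposure of human HepaRG cells (0.5% DMSO vehicle, top 100 uM, half-log dilutions). Fitting was bidirectional relative to DMSO.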

Read-out in assay [12]: 3-Hydroxy-3-Methylglutaryl-CoA Synthase 2 (HMGCS2), HMGCS2 (gene 3158)
The assay is described as follows: LTEA_HepaRG_HMGCS2: Life Technologies and Expression Analysis (LTEA) Assay for 3-Hydroxy-3-Methylglutaryl-CoA Synthase 2 (HMGCS2) using HepaRG (AID 2283504). Summed up:
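This steatosis marker was read as HMGCS2 mRNA change in HepaRG cells treated 48 h with up to 100 uM chemical. Normalisation used housekeeping genes; activity in either direction was fitted relative to 0.5% DMSO vehicle.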

Read-out in assay [13]: Heat shock 70 kDa protein 1 (HSPA1A), gene 3303
Description: LTEA_HepaRG_HSPA1A: Life Technologies and Expression Analysis (LTEA) Assay for Heat shock 70 kDa protein 1 (HSPA1A) using HepaRG (AID 2283502). In a few lines: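 Cells were plated and cultured for 48 h, then switched to serum-free induction medium. Chemicals were added at eight half-log concentrations up to 100 uM for 48 h. RNA was then isolated and HSPA1A measured by qRT-PCR with bidirectional curve fitting against DMSO.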

Read-out in assay [14]: Glutathione S-Transferase (GSTA2), GSTA2 (gene 2939)
Description: LTEA_HepaRG_GSTA2: Life Technologies and Expression Analysis (LTEA) Assay for Glutathione S-Transferase (GSTA2) using HepaRG (AID 2283497). Summed up:
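Oxidative-stress marker GSTA2 is quantified by TaqMan qRT-PCR in HepaRG cultures treated 48 h across an eight-point range to 100 uM. Expression is normalized to endogenous controls and compared with 0.5% DMSO vehicle.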

Read-out in assay [15]: DNA damage-inducible transcript 3 (DDIT3), DDIT3 (gene 1649)
Description: LTEA_HepaRG_DDIT3: Life Technologies and Expression Analysis (LTEA) Assay for DNA damage-inducible transcript 3 (DDIT3) using HepaRG (AID 2283488). Summed up:
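Cells are human HepaRG liver cells treated for 48 h with eight half-log concentrations up to 100 uM in 0.5% DMSO. Transcript levels come from qRT-PCR normalized to three housekeeping genes, with activity fitted in both directions relative to vehicle.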

Hypoxia-inducible factor 1-alpha (Homo sapiens), sequence (Q16665 whole entry, looked up): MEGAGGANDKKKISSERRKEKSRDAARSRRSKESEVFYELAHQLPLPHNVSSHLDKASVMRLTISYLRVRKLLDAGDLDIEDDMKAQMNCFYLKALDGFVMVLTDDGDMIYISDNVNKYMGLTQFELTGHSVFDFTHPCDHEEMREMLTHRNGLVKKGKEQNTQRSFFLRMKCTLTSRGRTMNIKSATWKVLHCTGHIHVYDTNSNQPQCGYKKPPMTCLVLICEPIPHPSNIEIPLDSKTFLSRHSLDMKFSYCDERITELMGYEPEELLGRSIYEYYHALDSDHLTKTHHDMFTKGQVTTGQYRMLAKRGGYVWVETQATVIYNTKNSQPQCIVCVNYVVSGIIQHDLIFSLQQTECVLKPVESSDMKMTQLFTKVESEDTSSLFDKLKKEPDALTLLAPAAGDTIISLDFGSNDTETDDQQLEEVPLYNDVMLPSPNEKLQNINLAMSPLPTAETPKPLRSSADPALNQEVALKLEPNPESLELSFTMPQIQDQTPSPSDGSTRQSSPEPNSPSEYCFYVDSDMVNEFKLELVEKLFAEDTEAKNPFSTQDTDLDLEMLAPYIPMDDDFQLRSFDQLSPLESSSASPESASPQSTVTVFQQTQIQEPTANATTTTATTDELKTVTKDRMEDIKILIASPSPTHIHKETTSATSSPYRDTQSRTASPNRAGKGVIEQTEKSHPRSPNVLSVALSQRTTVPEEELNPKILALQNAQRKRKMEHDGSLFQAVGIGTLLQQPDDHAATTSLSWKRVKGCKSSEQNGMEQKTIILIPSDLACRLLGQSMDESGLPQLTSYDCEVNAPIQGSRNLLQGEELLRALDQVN
Cytochrome P450 3A4 (Homo sapiens), sequence (P08684 whole entry, looked up): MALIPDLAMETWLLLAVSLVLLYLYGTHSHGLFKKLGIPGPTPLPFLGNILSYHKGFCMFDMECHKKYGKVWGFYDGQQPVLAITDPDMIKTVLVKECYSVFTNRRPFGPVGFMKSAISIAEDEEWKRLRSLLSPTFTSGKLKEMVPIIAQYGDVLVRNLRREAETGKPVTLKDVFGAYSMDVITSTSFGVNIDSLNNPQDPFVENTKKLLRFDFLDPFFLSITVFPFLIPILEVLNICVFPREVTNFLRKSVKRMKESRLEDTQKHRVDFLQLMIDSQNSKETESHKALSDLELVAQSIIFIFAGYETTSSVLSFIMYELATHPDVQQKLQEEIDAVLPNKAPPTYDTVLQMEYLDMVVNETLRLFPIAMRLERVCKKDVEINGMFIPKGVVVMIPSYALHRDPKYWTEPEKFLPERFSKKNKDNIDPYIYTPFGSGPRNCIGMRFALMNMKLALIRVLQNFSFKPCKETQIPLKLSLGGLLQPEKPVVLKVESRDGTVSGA

As a reminder, the AC50 is the concentration at which the activity in the assay is half-maximal. For `CC(Oc1ccc(Cl)cc1Cl)C(=O)O` (configuration not stated), the call (with CYP2E1 (gene 1571); in assay [1]; in assay [2]; in assay [3]; in [4]; with CYP3A5 (gene 1577)) was inactive. The call in assay [6], in [7], in assay [8], in assay [9] and in [10] was inactive. In addition, the half-maximal activity concentration (AC50) with CYP4A11 (gene 1579) was 71.5 µM (active); in [5], 50 µM (active).

`OC(c1ccc(Cl)cc1)(c1cncnc1)c1ccccc1Cl` (configuration not stated): the half-maximal activity concentration (AC50) with CYP2E1 (gene 1571) was 46.7 µM (active); in the assay with CYP4A11 (gene 1579), 70.4 µM (active); in assay [1], 11.4 µM (active); in assay [2], 34.1 µM (active); in assay [5] it was 80.4 µM (active); in [6] it was 72.9 µM (active). Also, the AC50 in [7] was 50 µM (active); in assay [8], 68.7 µM (active); in assay [11], 57.8 µM (active). Also, the outcome (in assay [3]; in assay [4]; with CYP3A5 (gene 1577); in [9]; in assay [10]) was inactive.

On to `C=CC1(C)OC(=O)N(c2cc(Cl)cc(Cl)c2)C1=O` (configuration not stated), for which the AC50 with CYP2E1 (gene 1571) is 40.1 µM (active); in [1] it was 13.6 µM (active). The call (with CYP4A11 (gene 1579); in [2]; in assay [3]; in assay [4]; in the assay with CYP3A5 (gene 1577); in [5]) was inactive. Further, the compound was classed as inactive in [6], in assay [7], in assay [8], in assay [9], in assay [10] and in assay [12].

In the case of `CCCCNC(=O)n1c(NC(=O)OC)nc2ccccc21`, the result (with CYP2E1 (gene 1571); with CYP4A11 (gene 1579); in [1]; in assay [2]; in [3]; in assay [4]) was inactive. The outcome (with CYP3A5 (gene 1577); in assay [5]; in [6]; in assay [7]; in assay [8]; in assay [9]) was inactive. For the same compound, the call in [13] and in [10] was inactive.

For the compound `Cc1cc(Cl)ccc1OCC(=O)O`, the concentration at half-maximal activity (AC50) with CYP2E1 (gene 1571) was 30.9 µM (active); in the assay with CYP4A11 (gene 1579), 12 µM (active). Besides, the compound was called inactive (in assay [1]; in [2]; in [3]; in assay [4]; with CYP3A5 (gene 1577); in assay [5]). For the same compound, the result in assay [6], in assay [14], in assay [7], in assay [8], in assay [9] and in assay [10] was inactive.

Consider `COC(=O)C(C)Oc1ccc(Oc2ccc(Cl)cc2Cl)cc1` (configuration not stated), for which the concentration at half-maximal activity (AC50) in the assay with CYP2E1 (gene 1571) is 50 µM (active); with CYP4A11 (gene 1579), 12.7 µM (active); in [6] it was 12.7 µM (active); in assay [14], 74.4 µM (active). Also, the compound was classed as inactive (in assay [1]; in [2]; in assay [3]; in assay [4]; in the assay with CYP3A5 (gene 1577); in [5]). In addition, the call in assay [7], in assay [8], in assay [11], in assay [9] and in assay [10] was inactive.

Take `CCON=C(CC)C1=C(O)CC(c2c(C)cc(C)cc2C)CC1=O` (configuration not stated): the concentration at half-maximal activity (AC50) with CYP2E1 (gene 1571) was 43.6 µM (active); with CYP4A11 (gene 1579) it was 25 µM (active); in assay [6], 18.9 µM (active). Further, the call (in assay [15]; in assay [2]; in assay [3]; in [4]; with CYP3A5 (gene 1577); in assay [5]) was inactive. Besides, the call in [7], in [8], in assay [9] and in assay [10] was inactive.
